Measurements reported in PubChem BioAssay AID1159580 (chemical genetic matrix, 2015).
Among all 5,500 compounds or so, about 2,000 (36%) were called active. Not shown: some 18% with an inconclusive outcome. Rule as the data show it: active = normalized growth mostly below about 0.91 (no sharp cut-off); inconclusive = no clear call, values can overlap the other calls; inactive = mostly above about 0.92. The list shows a part of the results.

Test: chemical genetic growth profiling, strain panel (AID 1159580);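 also: tested at 20 µM; growth read once vehicle control cultures reached saturation at 30 °C; 1 = growth at the plate median or of vehicle wells; lower values mean less growth of the strain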
Settings: growth OD
[1] = S. cerevisiae deletion strains, locus YAL013W, strain DEP1, stronger effect = lower value
[2] = S. cerevisiae deletion strains, locus YBR229C, strain ROT2, stronger effect = lower value
[3] = S. cerevisiae deletion strains, locus YDL101C, strain DUN1, stronger effect = lower value
[4] = S. cerevisiae deletion strains, locus YDR150W, strain NUM1, stronger effect = lower value
[5] = S. cerevisiae deletion strains, locus YEL061C, strain CIN8, stronger effect = lower value
[6] = S. cerevisiae deletion strains, locus YGR078C, strain PAC10, stronger effect = lower value
[7] = S. cerevisiae deletion strains, locus YHR030C, strain SLT2, stronger effect = lower value
[8] = S. cerevisiae deletion strains, locus YHR087W, strain rtc3, stronger effect = lower value
[9] = S. cerevisiae deletion strains, locus YJR043C, strain POL32, stronger effect = lower value
[10] = S. cerevisiae deletion strains, locus YJR075W, strain HOC1, stronger effect = lower value
[11] = S. cerevisiae deletion strains, locus YLR039C, strain RIC1, stronger effect = lower value
[12] = S. cerevisiae deletion strains, locus YLR058C, strain SHM2 (second series), stronger effect = lower value
[13] = S. cerevisiae deletion strains, locus YLR085C, strain ARP6, stronger effect = lower value
[14] = S. cerevisiae deletion strains, locus YLR262C, strain YPT6, stronger effect = lower value
[15] = S. cerevisiae deletion strains, locus YML094W, strain GIM5, stronger effect = lower value
[16] = S. cerevisiae deletion strains, locus YMR219W, strain ESC1, stronger effect = lower value
[17] = S. cerevisiae deletion strains, locus YMR263W, strain SAP30, stronger effect = lower value
[18] = S. cerevisiae deletion strains, locus YMR307W, strain GAS1, stronger effect = lower value
[19] = S. cerevisiae deletion strains, locus YNL153C, strain GIM3, stronger effect = lower value
[20] = S. cerevisiae deletion strains, locus YNL298W, strain CLA4 (second series), stronger effect = lower value
[21] = S. cerevisiae deletion strains, locus YNL322C, strain KRE1, stronger effect = lower value
[22] = S. cerevisiae deletion strains, locus YNR030W, strain Alg12, stronger effect = lower value
[23] = S. cerevisiae deletion strains, locus YPL055C, strain LGE1, stronger effect = lower value
[24] = S. cerevisiae deletion strains, locus YPL241C, strain CIN2, stronger effect = lower value
[25] = S. cerevisiae deletion strains, locus YPR135W, strain CTF4, stronger effect = lower value

Measured: normalized growth

CCOC(=O)c1ccc(NC(=O)CCC(=O)O)cc1
inactive: [1] 0.994 | [2] 0.983 | [3] 0.978 | [4] 0.99 | [5] 0.99 | [6] 0.99 | [7] 1.07 | [8] 0.982 | [9] 1.01 | [10] 1 | [11] 1.06 | [12] 0.987 | [13] 1.02 | [14] 1.05 | [15] 1 | [16] 0.991 | [17] 0.981 | [18] 1.01 | [19] 1.01 | [20] 1.01 | [21] 0.989 | [22] 1.02 | S. cerevisiae deletion strains, locus YOL006C, strain TOP1, stronger effect = lower value 1.04 | [23] 1 | [24] 1.01 | [25] 1.13

CCOC(=O)c1ccc(NC(N)=S)cc1
inactive: [1] 1.01 | [2] 1.01 | S. cerevisiae deletion strains, locus YCL061C, strain MRC1, stronger effect = lower value 0.994 | [3] 0.994 | [4] 0.941 | [5] 0.998 | [6] 0.993 | S. cerevisiae deletion strains, locus YGR229C, strain SMI1, stronger effect = lower value 1 | [7] 1.03 | [8] 0.992 | [9] 0.997 | [10] 0.956 | [11] 1.01 | [12] 0.998 | [13] 0.974 | [14] 1.05 | [15] 0.966 | [16] 0.998 | [17] 0.935 | [18] 0.935 | [19] 0.979 | [20] 1 | [21] 1.01 | [22] 1 | [23] 0.949 | [24] 0.986 | [25] 0.968 | S. cerevisiae strains, strain wild type, stronger effect = lower value 1.01
